Experimental data as given in PubChem BioAssay (NCI).
The panel holds about 79,000 compounds, 15% with a hit somewhere; the sample as a whole holds those more often. No stated cut-off is given here; in the data, active means growth inhibition above about 70%; inactive means the rest.

What was measured:
[1] = NCI Yeast Anticancer Drug Screen. Data for the rad50 strain (AID 155);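 further: 0% = growth of vehicle-only cultures of the same strain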; conditions: S. cerevisiae rad50 strain growth inhibition; at 50.0 µM; active compounds read high
In short: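 Yeast carrying a defined DNA repair defect were exposed to test compounds, and growth was compared with vehicle-treated controls to give percent inhibition.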

[2] = NCI Yeast Anticancer Drug Screen. Data for the mec2-1 strain (AID 157); conditions: S. cerevisiae mec2-1 strain, at 50.0 µM, active compounds read high
In short: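 Readout is yeast growth inhibition, normalised to vehicle-treated controls, in the mec2-1 strain exposed to compound.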

[3] = NCI Yeast Anticancer Drug Screen. Data for the sgs1 mgt1 strain (AID 161);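 further: 0% = growth of cultures given vehicle only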; conditions: S. cerevisiae sgs1 mgt1 strain, at 50.0 µM, active compounds read high
In short: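 Growth of a repair-deficient yeast mutant was monitored after compound treatment and expressed as inhibition relative to vehicle-treated cultures.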

[4] = NCI Yeast Anticancer Drug Screen. Data for the cln2 rad14 strain (AID 165);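 further: 0% = growth equal to vehicle treated cultures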; conditions: S. cerevisiae cln2 rad14 strain, at 50.0 µM, active compounds read high
In short: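 Relative to vehicle controls, growth inhibition of compound-treated cln2 rad14 yeast was recorded.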

[5] = NCI Yeast Anticancer Drug Screen. Data for the bub3 strain (AID 167); conditions: S. cerevisiae bub3 mutant strain, at 50.0 µM, active compounds read high
In short: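 Compounds were applied to a genetically altered yeast strain carrying a cell-cycle control defect. Growth inhibition was scored against vehicle-treated controls.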

[6] = NCI Yeast Anticancer Drug Screen. Data for the mlh1 rad18 strain (AID 175); conditions: S. cerevisiae mlh1 rad18 strain growth inhibition; at 50.0 µM; active compounds read high
In short: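 Test agents were incubated with a yeast strain of defined genotype (DNA damage repair defect). Inhibition of growth was derived by comparison with vehicle-exposed cultures.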

Measured: growth inhibition

CCNc1nnc(-c2nsc3ccccc23)s1
inactive: [1] -12.7% | [2] -36.1% | [3] -10.1% | [4] -11.5% | [5] -27.5% | [6] -18.9%

CC/C(C)=N/NS(=O)(=O)c1ccc(C)cc1
inactive: [1] 43.9% | [2] 13.2% | [3] 2.3% | [4] 16% | [5] 1.15% | [6] 42.5%

COc1cc(C)nc2ccc(Cc3ccc4nc(C)cc(OC)c4c3)cc12
inactive: [1] 6.75% | [2] 6.8% | [3] -3% | [4] -14.2% | [5] 7.4% | [6] 25.6%

Cc1ccc(NC(=O)Oc2ccc(Cl)cc2Cl)cc1NC(=O)Oc1ccc(Cl)cc1Cl
inactive: [1] -20.1% | [2] -1.15% | [3] -13.3% | [4] -13.1% | [5] -3.2% | [6] -42.7%

CC[C@@]12C=CC(=S)N(CCSc3ccccc3)[C@@H]1c1c(n(S(=O)(=O)c3ccc(OC)cc3)c3ccccc13)CC2
inactive: [1] -33% | [2] -1.2% | [3] 0.95% | [4] -53% | [5] -2.55% | [6] 6%

COc1ccc([N+](=O)[O-])c2ncncc12
inactive: [1] -14.4% | [2] -12% | [3] 0.8% | [4] 6.6% | [5] -10.9% | [6] 20.6%

CCOc1ccc(NC(=O)Nc2cccc(Cl)c2C)cc1
inactive: [1] 0.45% | [2] 9.25% | [3] 11.4% | [4] -13.8% | [5] 9.85% | [6] -20.6%

C[Si](C)(C)COC(N)=O
inactive: [1] -5.5% | [2] 10.8% | [3] -12.4% | [4] 8.1% | [5] 9.4% | [6] 0.45%

Cc1ccc2ccccc2[n+]1CC(=O)c1ccc2c(c1)OCO2
inactive: [1] -3% | [2] -23.2% | [3] -0.6% | [4] 3.85% | [5] -10.7% | [6] 10.7%

CCN(CC)c1ccc(/C=N\NC(=O)CCCC(=O)N/N=C/c2ccc(N(CC)CC)cc2)cc1
inactive: [1] -27.6% | [2] 2.65% | [3] -22.9% | [4] -21.9% | [5] 5% | [6] -30.4%

CC(C)(C)C(=O)C(c1ccc(-c2cscn2)cc1)c1ccc(-c2cscn2)cc1
inactive: [1] -2% | [2] -2.8% | [3] -1.1% | [4] 1.3% | [5] -5.3% | [6] -22.2%

CC/C(=N/N(C)C)C(=O)O
inactive: [1] -29.4% | [2] -3.9% | [3] -5.3% | [4] -10.6% | [5] -17.1% | [6] -16.3%

O=C(Nc1ccc(Cl)cc1)c1ccc(Cl)c(Cl)c1
inactive: [1] -1.6% | [2] 14.8% | [3] 7.1% | [4] -8.6% | [5] 11.8% | [6] -9.6%

COc1ccc(Cl)c2c(=O)c3ccc4c(c3[nH]c12)C(=O)c1ccccc1C4=O
inactive: [1] 21.8% | [2] -5.6% | [3] 4.25% | [4] -17.6% | [5] 3.8% | [6] 4.65%

CNC(=O)Nc1ccc(OC)cc1OC
inactive: [1] 3% | [2] -6.2% | [3] -8.35% | [4] -66.5% | [5] 3.2% | [6] -18.6%

Cc1ccc(C)c(C2NC(=O)c3ccccc3N2)c1 (stereo unspecified)
inactive: [1] -15.8% | [2] -9.25% | [3] -44.8% | [4] -30.2% | [5] -52.2% | [6] -19.8%

Clc1cccc(-c2ncc(-c3ccccc3)o2)c1
inactive: [1] 8.7% | [2] -3.8% | [3] -0.6% | [4] -29.2% | [5] 2.15% | [6] 19.1%

C/C(=N/OC(=O)c1cccc2c(=O)c3ccccc3[nH]c12)[C@H]1CC[C@H]2[C@@H]3CCC4=C/C(=N/OC(=O)c5cccc6c(=O)c7ccccc7[nH]c56)CC[C@]4(C)[C@H]3CC[C@]12C
inactive: [1] 29.4% | [2] 38% | [3] 66.5% | [4] 28.4% | [5] 48.9% | [6] 36.5%

Cn1cnc2c(=O)[nH]cnc21
inactive: [1] 12.9% | [2] -12.7% | [3] -2.4% | [4] -4.8% | [5] 14.7% | [6] -8.5%

O=C1C2C(C(=O)N1c1ccccc1)C1(Br)c3ccccc3C2(Br)C2C(=O)N(c3ccccc3)C(=O)C21 (stereo unspecified)
inactive: [1] -9.6% | [2] 6.3% | [3] -3.35% | [4] -13.4% | [5] -4.55% | [6] -2.55%

COc1ccc(CNc2cc(OC)c(OC)c(OC)c2)cc1
inactive: [1] -49.1% | [2] -36.7% | [3] -9.55% | [4] 9.25% | [5] -20.4% | [6] -33.1%
